Measured values: PubChem BioAssay AID651571 (The Scripps Research Institute Molecular Screening Center, 2012)
Among all 1,500 compounds or so, about 1,300 (87%) were called active. Rule as the data show it: active = inhibition above about 9%; inactive = the rest. The set was probably picked from earlier hits. A selection follows.

test: binders of anti-gp120 antibody PG9, confirmation, biochemical, TR-FRET (AID 651571); details: TR-FRET PG9 antibody binding, at 6.7 µM, stronger effect = higher value

Question: For `N#CC1=C(N)Oc2c(c(=O)oc3ccccc23)C1c1ccccc1OC(=O)c1cccs1` (configuration not stated), which inhibition is on record?
Answer: Its inhibition is 20.4% (active).

Question: For `CCN(CC)C(=O)c1ccc(NC(=O)c2sccc2-c2ccccc2)cc1`, which inhibition is on record?
Answer: Its inhibition is 16.6% (active).
